4 compounds from PubChem BioAssay can be followed below.

The term inhibition denotes the relative decrease from the control value, in per cent.

The nature of experiment [1]: human hepatoma cell viability loss – ATP luminescence, cytotoxicity control for P. falciparum antimalarial project, primary screen (AID 2303;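 active = inhibition above 50%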;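 note: 0% = DMSO wells and 100% = digitonin-killed cells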). As to conditions: HepG2 viability, 24-48 h, at 10 µM, stronger effect = higher value.
The target of experiment [2] is L-lactate dehydrogenase (Plasmodium falciparum (isolate CDC / Honduras)) (UniProt Q27743). As to the kind of experiment: PfLDH activity inhibition – cell lysate, 3D7 strain, counter-screen for P. falciparum growth inhibition project (AID 2304; call rule not given here;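 note: 0% = vehicle and 100% = reference inhibitor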). Conditions: P. falciparum 3D7 crude extract, LDH APAD/NBT absorbance; at 2 µM; stronger effect = higher value. Background: The purpose of a counterscreen is to sort out artefacts and off-target activity.
Chain of L-lactate dehydrogenase (Plasmodium falciparum (isolate CDC / Honduras)) (Q27743 whole entry, looked up): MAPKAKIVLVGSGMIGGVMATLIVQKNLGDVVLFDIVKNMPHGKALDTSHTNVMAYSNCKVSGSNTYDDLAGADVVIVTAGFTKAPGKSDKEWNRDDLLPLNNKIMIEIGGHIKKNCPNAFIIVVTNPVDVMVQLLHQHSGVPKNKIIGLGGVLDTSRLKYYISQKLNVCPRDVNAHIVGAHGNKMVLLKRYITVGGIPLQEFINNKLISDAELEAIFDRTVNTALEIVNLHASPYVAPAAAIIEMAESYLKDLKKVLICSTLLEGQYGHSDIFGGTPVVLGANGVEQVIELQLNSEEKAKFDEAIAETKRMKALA

Experiment [3] in a line: inhibition of 3D7 malaria parasite growth – strain 3D7 (AID 2306; call rule not given here;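 note: 0% = DMSO wells and 100% = chloroquine plus artemisinin control wells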). As to conditions: P. falciparum 3D7 erythrocytic growth, LDH absorbance, 72 h; at 2 µM; stronger effect = higher value.
In experiment [4] the target is Calcium-dependent protein kinase 1 (Plasmodium falciparum (isolate 3D7)) (UniProt P62344). As to the kind of experiment: PfCDPK1 kinase inhibitors, biochemical, TCAMS library (AID 1159585; cut-off not given, nearly all actives have IC50 up to about 0.98 µM;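 note: inhibitors leave more ATP so luminescence rises with inhibition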). As to conditions: recombinant PfCDPK1, Kinase-Glo ATP depletion luminescence.
Chain of Calcium-dependent protein kinase 1 (Plasmodium falciparum (isolate 3D7)) (P62344 whole entry, looked up): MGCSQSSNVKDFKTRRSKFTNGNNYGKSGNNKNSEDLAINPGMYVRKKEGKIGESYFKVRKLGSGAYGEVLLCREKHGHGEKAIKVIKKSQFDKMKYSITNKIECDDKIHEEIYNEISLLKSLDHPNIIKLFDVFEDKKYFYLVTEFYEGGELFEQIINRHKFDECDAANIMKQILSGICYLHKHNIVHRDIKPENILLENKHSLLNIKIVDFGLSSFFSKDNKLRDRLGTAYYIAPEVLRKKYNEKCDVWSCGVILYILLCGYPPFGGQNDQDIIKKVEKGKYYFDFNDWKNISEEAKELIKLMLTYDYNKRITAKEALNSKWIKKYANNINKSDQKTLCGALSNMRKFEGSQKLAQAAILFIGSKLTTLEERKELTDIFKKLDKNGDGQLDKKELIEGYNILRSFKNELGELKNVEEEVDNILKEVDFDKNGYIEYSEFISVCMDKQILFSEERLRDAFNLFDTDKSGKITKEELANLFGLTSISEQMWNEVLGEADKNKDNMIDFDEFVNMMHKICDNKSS
For experiment [5], the target named is Plasmodium falciparum protein kinase 6 (PK6, PF3D7_1337100) (UniProt Q8IDW1). As to the kind of experiment: PfPK6 kinase inhibitors, biochemical, TCAMS library (AID 1159586; call rule not given here). Conditions: recombinant PfPK6, Kinase-Glo ATP depletion luminescence. For orientation: In Kinase-Glo more light means more ATP remaining.
Chain of Plasmodium falciparum protein kinase 6 (PK6, PF3D7_1337100) (Q8IDW1 1-305): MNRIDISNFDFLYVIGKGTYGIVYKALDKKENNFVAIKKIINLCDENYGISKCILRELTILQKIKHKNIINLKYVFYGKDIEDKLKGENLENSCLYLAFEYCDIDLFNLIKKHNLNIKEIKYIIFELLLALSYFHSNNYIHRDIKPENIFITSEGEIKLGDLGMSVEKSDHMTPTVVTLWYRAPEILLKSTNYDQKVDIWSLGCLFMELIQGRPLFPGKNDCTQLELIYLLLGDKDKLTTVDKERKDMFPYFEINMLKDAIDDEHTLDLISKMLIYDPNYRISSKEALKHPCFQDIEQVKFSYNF
In experiment [6] the target is Protein kinase 7 (PK7), Plasmodium falciparum 3D7 (PF3D7_0213400) (UniProt Q7YTF7). As to the kind of experiment: inhibition of Plasmodium PK7 catalytic activity – biochemical, TCAMS antimalarial set, Kinase-Glo luminescence (AID 1159587; call rule not given here). As to conditions: recombinant PfPK7, Kinase-Glo ATP depletion luminescence.
Chain of Protein kinase 7 (PK7), Plasmodium falciparum 3D7 (PF3D7_0213400) (Q7YTF7 1-343): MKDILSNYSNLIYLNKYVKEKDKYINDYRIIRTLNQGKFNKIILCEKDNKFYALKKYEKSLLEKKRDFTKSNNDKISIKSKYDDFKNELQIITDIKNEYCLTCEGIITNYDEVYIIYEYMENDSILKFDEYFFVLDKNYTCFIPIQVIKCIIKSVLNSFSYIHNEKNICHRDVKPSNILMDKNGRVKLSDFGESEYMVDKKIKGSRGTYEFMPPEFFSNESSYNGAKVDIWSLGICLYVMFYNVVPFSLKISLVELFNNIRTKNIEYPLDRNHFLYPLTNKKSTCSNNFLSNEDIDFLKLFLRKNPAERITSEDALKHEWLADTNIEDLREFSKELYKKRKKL
In experiment [7] the target is Calcium-dependent protein kinase 4 (Plasmodium falciparum (isolate 3D7)) (UniProt Q8IBS5). As to the kind of experiment: PfCDPK4 kinase inhibitors, biochemical, TCAMS library (AID 1159588; cut-off not given, nearly all actives have IC50 up to about 0.91 µM). Conditions: recombinant PfCDPK4, Kinase-Glo ATP depletion luminescence.
Chain of Calcium-dependent protein kinase 4 (Plasmodium falciparum (isolate 3D7)) (Q8IBS5 whole entry, looked up): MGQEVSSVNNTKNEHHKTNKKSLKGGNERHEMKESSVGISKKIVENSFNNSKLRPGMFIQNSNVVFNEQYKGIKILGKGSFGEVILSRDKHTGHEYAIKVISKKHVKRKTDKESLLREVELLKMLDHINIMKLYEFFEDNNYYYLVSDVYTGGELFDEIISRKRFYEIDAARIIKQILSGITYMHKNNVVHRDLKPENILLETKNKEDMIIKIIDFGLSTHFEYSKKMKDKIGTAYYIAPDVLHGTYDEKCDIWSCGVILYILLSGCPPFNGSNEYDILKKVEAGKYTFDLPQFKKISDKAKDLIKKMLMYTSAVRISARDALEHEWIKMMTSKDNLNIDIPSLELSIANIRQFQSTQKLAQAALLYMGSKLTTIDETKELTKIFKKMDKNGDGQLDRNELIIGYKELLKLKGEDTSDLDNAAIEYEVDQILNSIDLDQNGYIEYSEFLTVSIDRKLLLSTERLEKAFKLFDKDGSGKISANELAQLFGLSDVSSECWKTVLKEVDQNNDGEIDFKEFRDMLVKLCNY
Experiment [8] can be described thus: growth inhibition, single agents and combos, CRL2098, cell-based, BGB or cisplatin IC20 combos, synergistic combos for chromothripsis tumors (AID 1671454).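 Note: cells exposed for 96 h before readout; 0% = vehicle DMSO and 100% = killing by high DMSO.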 As to conditions: CRL2098 osteosarcoma cells, drug combinations, stronger effect = higher value.
Experiment [9] in a line: growth inhibition, single agents and combos, HD-MB03, cell-based, BGB or cisplatin IC20 combos, synergistic combos for chromothripsis tumors (AID 1671455; in the data active = inhibition above about 83%;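 note: 0% = vehicle DMSO and 100% = high DMSO as cytotoxic control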). As to conditions: HD-MB03 medulloblastoma cells, stronger effect = higher value.
Experiment [10] can be described thus: growth inhibition, single agents and combos, UWB1.289, cell-based, BGB or cisplatin combos, synergistic combos for chromothripsis tumors (AID 1671456).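 Note: cells exposed to compound for four days; 0% = vehicle DMSO and 100% = killing by high DMSO.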 As to conditions: UWB1.289 ovarian carcinoma cells, stronger effect = higher value.
Experiment [11] can be described thus: growth inhibition, single agents and combos, LFS_MB_2R, cell-based, cisplatin combos, synergistic combos for chromothripsis tumors (AID 1671457).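 Note: cells exposed to compound for four days before readout.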 As to conditions: LFS_MB_2R medulloblastoma cells, stronger effect = higher value.
Experiment [12] can be described thus: UWB1.289_BRCA1 ovarian cancer growth, cell-based, BGB or cisplatin combinations (AID 1671459). Conditions: UWB1.289 BRCA1 ovarian carcinoma, drug combinations, stronger effect = higher value.
Experiment [13] in a line: drug combination toxicity in non-malignant astrocytes – cell-based, BGB or cisplatin IC20 combos, cytotoxicity control for chromothriptic childhood tumor combination screen (AID 1671460).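 Note: cells exposed to compounds for 96 hours before viability readout; 0% = vehicle and 100% = killing control.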 As to conditions: Human astrocytes, viability inhibition, drug combinations, at 0.5 µM, stronger effect = higher value.
Experiment [14] is described as follows: antimalarial activity against Dd2 strain (AID 2302;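 active = growth inhibition above 50% at the single 2 µM test dose, taken to imply half-maximal potency below 2 µM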;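 note: 0% = DMSO untreated growth and 100% = chloroquine plus artemisinin killed control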). As to conditions: P. falciparum Dd2 in RBCs, LDH growth readout, 72 h; at 2 µM; stronger effect = higher value.
Experiment [15] in a line: rescue of PC12 cells from polyQ htt toxicity – LDH release (AID 1610). As to conditions: PC12 mutant huntingtin toxicity, final LDH at 4 uM, stronger effect = lower value. In general terms: Release of lactate dehydrogenase indicates damage to the cell membrane.

Structures are written as SMILES. Several values for one entry are separate records, joined by “and”; a condition that tells them apart may be missing. Identical values can stand only once. Inconclusive results are not listed. For some of these results: Potency and affinity values are given separately. Activity calls are given as the source filed them. Cut-off read from the data, not from the text of the source, unless noted: active = inhibition above about 80%; inactive = the rest.

For the compound `O=c1ccc2ccc(O)c(O)c2o1`, the inhibition was 4% (inactive) in experiment [1] and 0% (inactive) in [2]. The growth inhibition in experiment [3] was 85% (active). Besides, the result in experiment [4], in experiment [5], in [6] and in experiment [7] was inactive.

For the compound `CN(C)c1nc(N(C)C)nc(N(C)C)n1`, the inhibition in experiment [8] (at 0.5 µM) was -49.5% (inactive) and -47.8% (inactive); in [8] (measured here: combination with BGB at IC20, at 0.5 µM) it was -51.4% and 13.2%; in [8] (measured here: combination with cisplatin at IC20, at 0.5 µM), -47.8% and -102%; in [9] (at 0.5 µM), 1.44% (inactive) and -2.84% (inactive); in experiment [9] (measured here: combo with BGB at IC20, at 0.5 µM) it was -7.11% and -19.4%; in experiment [9] (measured here: combo with cisplatin at IC20, at 0.5 µM) it was 0.726% and 22%. Moreover, the inhibition is -1.03% (inactive) and 0.53% (inactive) in [10] (at 0.5 µM); -18.8% and -9.83% in [10] (measured here: inhibition with BGB combination, at 0.05 µM); -9.85% and -22.8% in experiment [10] (measured here: inhibition with cisplatin combination, at 0.05 µM); -22.5% (inactive) and -23.2% (inactive) in [11] (at 0.5 µM); -24.3% and -25.9% in experiment [11] (measured here: combination with cisplatin, at 0.5 µM); -28.5% and -13.6% in experiment [11] (measured here: combination with cisplatin, at 5 µM). Moreover, the inhibition in experiment [12] (BGB combination, concentration series, at 5 µM) is 3.42% and 17.2%; in experiment [12] (at 0.5 µM), -3.79% (inactive) and -4% (inactive); in experiment [12] (cisplatin combination, concentration series, at 5 µM), 4.29% and 15.7%; in experiment [13] it was 2.24% (inactive) and 16.1% (inactive); in experiment [13] (measured here: combo with BGB IC20) it was 5.31% and 10%; in experiment [13] (measured here: combo with cisplatin IC20), -12.9% and 15.6%.

As for `COc1ccc(C[C@H](N)C(=O)N[C@H]2[C@@H](O)[C@H](n3cnc4c(N(C)C)ncnc43)O[C@@H]2CO)cc1`, the growth inhibition in [14] is 91% (active); in experiment [3], 100% (active). The inhibition in [1] was 98% (active); in [2], 5% (inactive). Besides, the result in experiment [4], in experiment [5], in experiment [6] and in experiment [7] was inactive.

Compound `O=c1cc(-c2ccc(O)cc2)oc2cc(O)cc(O)c12` gave a normalised LDH release in [15] of 0.887.
